Each structure is given as a SMILES string. Hit rate of the full screen: of about 330,000 compounds, about 10,000 (3%) were called active. This excerpt belongs to a sample that is enriched for actives. Unmarked numbers belong to inactive results.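 The calls were made as follows: active = inhibition of at least 50% at 8 µM in the primary screen; inactive = the rest.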

90 molecules from PubChem BioAssay AID485346 (Sanford-Burnham Center for Chemical Genomics, 2010) can be followed below.

Sequence of Protein Mdm4 (Homo sapiens) + E3 ubiquitin-protein ligase Mdm2 (Homo sapiens) (O15151 whole entry, looked up): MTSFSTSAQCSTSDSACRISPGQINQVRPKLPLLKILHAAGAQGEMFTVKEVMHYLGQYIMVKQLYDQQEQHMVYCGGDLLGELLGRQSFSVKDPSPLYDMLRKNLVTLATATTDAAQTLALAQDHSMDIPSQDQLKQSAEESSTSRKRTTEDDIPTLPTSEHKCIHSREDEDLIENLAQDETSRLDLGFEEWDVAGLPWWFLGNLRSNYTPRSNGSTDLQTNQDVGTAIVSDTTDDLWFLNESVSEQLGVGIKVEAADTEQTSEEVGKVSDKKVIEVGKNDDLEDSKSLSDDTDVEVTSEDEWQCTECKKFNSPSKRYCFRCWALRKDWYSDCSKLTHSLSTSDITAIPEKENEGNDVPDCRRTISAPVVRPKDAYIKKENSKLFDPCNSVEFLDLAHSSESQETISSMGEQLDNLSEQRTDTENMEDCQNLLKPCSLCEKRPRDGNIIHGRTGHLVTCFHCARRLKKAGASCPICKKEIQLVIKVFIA
Sequence of Protein Mdm4 (Homo sapiens) + E3 ubiquitin-protein ligase Mdm2 (Homo sapiens) (Q00987 whole entry, looked up): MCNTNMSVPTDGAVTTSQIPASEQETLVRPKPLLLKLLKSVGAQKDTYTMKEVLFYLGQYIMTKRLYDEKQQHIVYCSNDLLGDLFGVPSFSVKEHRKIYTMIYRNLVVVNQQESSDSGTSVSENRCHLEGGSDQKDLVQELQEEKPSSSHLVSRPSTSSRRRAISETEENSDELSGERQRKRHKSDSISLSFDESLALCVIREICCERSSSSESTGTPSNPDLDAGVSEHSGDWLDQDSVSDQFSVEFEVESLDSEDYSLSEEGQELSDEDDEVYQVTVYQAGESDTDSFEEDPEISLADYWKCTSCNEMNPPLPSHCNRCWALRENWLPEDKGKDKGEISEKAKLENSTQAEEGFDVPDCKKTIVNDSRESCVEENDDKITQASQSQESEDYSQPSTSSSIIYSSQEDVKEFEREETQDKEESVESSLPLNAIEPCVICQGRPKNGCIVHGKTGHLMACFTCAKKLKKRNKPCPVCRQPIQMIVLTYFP

The experiment has as its target Protein Mdm4 (Homo sapiens) + E3 ubiquitin-protein ligase Mdm2 (Homo sapiens) (UniProt O15151+Q00987). Description: disruptors of Mdm2/MdmX RING complex – cell-based, luminescence, split luciferase, SaOS-2, uHTS, primary screen (AID 485346). To be noted: SaOS-2 split-luciferase Mdm2/MdmX complementation, at 8 µM, active compounds read high.
For `CCOc1ccccc1C1C(C(=O)OC)=CN(C)C=C1C(=O)OC`, the inhibition is 8.07%. The figure for `CCN1C(=O)/C(=C\N2CCN(c3cccc(Cl)c3)CC2)SC1=S` is 64.2% (active); for `CCOC(=O)/C=c1\s/c(=C\c2ccccc2OC)c(=O)n1CC(=O)N1CCOCC1` it is 11.5%; for `Cc1oc2cc([N+](=O)[O-])c(O)c([N+](=O)[O-])c2c1C(=O)c1ccc(Br)cc1` it is -16.1%. On to `Cc1noc(C)c1S(=O)(=O)Nc1ccc(C(=O)N2CCN(c3ccc(F)cc3)CC2)cc1`, for which the inhibition was 16.2%. In the case of `Cc1cc2oc3ccc(NCCC4CCCN4C)cc3c(=O)c2cc1C` (stereo not given), the inhibition was 90% (active). The figure for `CCN(CC)CCCNC(=O)CCc1ccccc1` is 27.2%; for `O=C(Nc1ccc(N2CCN(C(=O)C3CC3)CC2)cc1)c1cccs1` it is -10.3%; for `C=CCSc1ccc(S(=O)(=O)N2CCN(C)CC2)cn1` it is 13.1%. The figure for `Cc1cc([N+](=O)[O-])c(-c2ccc(/C=N/n3cnnc3)o2)cc1Cl` is 26.5%; for `CCC(=O)NCc1cc(-c2nn(C)c(=O)c3ccccc23)ccc1OC` it is 20.9%. For the molecule `COc1cccc(OCc2nnc3n2N=C(c2ccccc2)C(CC(=O)O)S3)c1` (stereo not given), the inhibition is -4%. With `Cc1nc(C)c(C(=O)N(c2ccc(C)c(C)c2)C(C(=O)NCc2ccco2)c2ccccc2)s1` (stereo not given), the inhibition is -6.49%.

For `Cc1ccc(NC(=O)C2CC2)cc1S(=O)(=O)N1CCOCC1`, the inhibition was -2.88%. Turning to `O=C(O)CCn1c(O)c(C=C2N=c3ccccc3=N2)sc1=S`, the inhibition was -11%. The figure for `O=C(CN1C(=O)c2cccnc2Oc2ccc(Cl)cc21)Nc1ccc(F)cc1` is 7.52%; for `Cc1cccc2cc(CN(Cc3nnnn3Cc3ccccc3)C3CCCC3)c(=O)[nH]c12` it is 13.2%; for `O=C(CN1CCN(c2ccc(F)cc2)CC1)Nc1ccccc1` it is 0.1%.

With `NC(=O)COc1ccccc1C(=O)NC12CC3CC(CC(C3)C1)C2`, the inhibition was 3.86%. The figure for `Cc1ccc(S(=O)(=O)N2CCN(C(=O)Cn3c(=O)cnc4ccccc43)CC2)c(C)c1` is 12.2%; for `O=C(CCCN1C(=O)/C(=C\c2ccco2)SC1=S)Nc1cccc2ccccc12` it is 86.5% (active). As for `O=C(CN1CCOc2ccccc21)N1CCC(Cc2ccccc2)CC1`, the figure is 25.3%.

In the case of `O=C1NC(c2ccccc2)Oc2ccccc21` (stereo not given), the inhibition is 12.9%. As to `O=C(Nc1nnc(-c2ccc(Cl)cc2)o1)c1ccccc1Br`, the inhibition is -13.3%.

Turning to `CN(C(=O)c1cccc([N+](=O)[O-])c1)c1ccccc1C(=O)NCc1ccccc1`, the inhibition was 10.9%. Regarding `CCOC(=O)c1ccc2c(c1)nc(C)n2CC`, the inhibition was -24.3%. For the molecule `COc1ccc(C)cc1-n1nnnc1SCc1nc2ccccc2c(=O)[nH]1`, the inhibition is 18.2%. The figure for `COc1ccccc1CC(=O)Nc1ccc([N+](=O)[O-])cc1OC` is 19.7%; for `C/C(=N\N=C(N)N)c1ccc(Cl)cc1` it is 52% (active); for `O=C(N[C@H]1C/C=C\C(c2ccc(F)cc2)N(Cc2ccccc2)C(=O)C1)OCC1c2ccccc2-c2ccccc21` (stereo not given in full) it is 20.2%. The figure for `Cc1ccc2nc(-c3ccncc3)cc(C(=O)Nc3ccc(OC(F)F)cc3)c2c1` is 37.3%; for `Cc1csc(NC(=O)c2ccc(C)s2)n1` it is -81.3%; for `NC(=O)C1CCN(C(=O)c2ccc(F)c(S(=O)(=O)N3CCOCC3)c2)CC1` it is -40.7%. The figure for `N#CC1=C(N)Oc2cc(O)ccc2C1C1CCCCC1` (stereo not given) is 64.7% (active). In the case of `COc1ccc(C2c3c(C)nn(-c4ccccc4)c3NC(=O)N2c2ccccc2)cc1` (stereo not given), the inhibition was 9.76%. As for `CCN(CC)S(=O)(=O)c1ccc(NC(=O)c2cccnc2Cl)c(NC(=O)c2cccnc2Cl)c1`, the figure is 94.7% (active). Turning to `O=C(Cc1ccc2c(c1)CCCC2)Nc1ccccc1Cl`, the inhibition was -28.4%. Take `CCc1ccccc1NC(=O)c1ccc2c(c1)CCN2S(C)(=O)=O`: the inhibition is 24.8%.

Turning to `CCSc1nsc(NC(=O)Nc2ccccc2OC)n1`, the inhibition was -33.9%.

For `Cc1cc(=O)[nH]c2nnnn12`, the inhibition is 6.21%.

On to `CC(C)CCN(C(=O)c1csnn1)C(C(=O)NC1CCCC1)c1ccccc1` (stereo not given), for which the inhibition is 1.25%. The figure for `CSc1nc(N(C)NC(=O)c2cccc(C)c2)c2ccccc2n1` is 63% (active).

On to `CC(=O)c1ccc(NC(=S)N(Cc2ccccc2)C(C)C2CC2)cc1` (stereo not given), for which the inhibition was 29.9%. Regarding `O=c1[nH]c(CCl)nc2cc(-c3ccc(Cl)cc3)sc12`, the inhibition was 80.8% (active). The figure for `O=c1ccc2cc(S(=O)(=O)NCCCc3ccccc3)ccc2[nH]1` is 23.1%. Take `CN(c1ccc(OCC(=O)NC2=NCCS2)cc1)S(=O)(=O)c1ccc(F)cc1`: the inhibition is -19.2%. Take `Cc1cccc(NC(=O)c2cccnc2Cl)n1`: the inhibition was 2.81%. As for `CC(C)(C)n1nnc(CCc2nnn(C(C)(C)C)n2)n1`, the figure is 13.5%; as for `Cc1ccc(S(=O)(=O)Nc2ccc3ncccc3c2)cc1`, 19.7%; as for `N#Cc1c(NC(=O)CSc2nc3ccccc3c(=O)n2Cc2ccco2)sc2c1CCCC2`, 54.1% (active). As for `Cc1ccccc1NC(=O)c1ccccc1NS(=O)(=O)c1cccc2cccnc12`, the figure is 11.2%.

For `O=C(CCNC(=O)c1ccccc1)Nc1nc2ccccc2s1`, the inhibition is -16.2%. The figure for `COc1ccc(-c2nnc(SC(=O)N3c4ccccc4Sc4ccccc43)o2)cc1` is 69.1% (active); for `O=C(CNS(=O)(=O)c1ccc2c(c1)OCCCO2)N1CCN(c2ccc(F)cc2)CC1` it is 7.54%; for `Cc1c(C#N)c(NC(=O)c2ccccc2)n(Cc2ccccc2)c1C` it is 29.1%. The figure for `O=C(N1CCCC1)C12CC3CC(C1)CC(C(=O)N1CCCC1)(C3)C2` is 0.875%; for `C#CCSc1nnc(-c2sc3ccccc3c2Cl)o1` it is -91.8%; for `CCCCN(C(=O)C1=NN(c2cc(C)ccc2C)C(=O)CC1)c1c(N)n(CCC)c(=O)[nH]c1=O` it is 4.43%.

As for `COc1cc(C(=O)NCc2nnc(SCC(=O)Nc3nc4ccc(C)cc4s3)o2)cc(OC)c1OC`, the inhibition was 53.5% (active). As for `CCc1ccccc1NC(=O)c1ccc2snnc2c1`, the figure is 25.3%; as for `O=C(N[C@H]1C/C=C\C(c2cccc(F)c2)N(Cc2ccccc2)C(=O)C1)OCC1c2ccccc2-c2ccccc21` (stereo not given in full), 2.78%; as for `COc1ccc(C(=O)CCC(=O)Nc2cccnc2)c(OC)c1`, 9.02%.

Regarding `CCCCOC(=O)c1ccc(N2C(=O)CC(N3CCN(C/C=C/c4ccccc4)CC3)C2=O)cc1` (stereo not given), the inhibition is 25.8%. Turning to `CCN(CCCNC(=O)c1ccc2c(c1)NC(=O)CN2C)c1cccc(C)c1`, the inhibition is 82.6% (active). As for `CC(C)CC(CCc1ccccc1)OS(N)(=O)=O` (stereo not given), the figure is -32.9%; as for `Cc1cc(S(=O)(=O)N2CCOCC2)ccc1OCC(=O)Nc1cccc(C(F)(F)F)c1`, 23.2%; as for `C/C(=N\NC(=O)c1ccc(C)cc1)C1C(=O)c2ccccc2C1=O`, 1.09%. The figure for `Cc1cc(S(=O)(=O)N2CCOCC2)ccc1OCC(=O)N1CCOCC1` is -24.7%; for `O=c1[nH]c(NCCO)nnc1Cc1ccc(Cl)cc1` it is 16.8%. Take `COC(=O)c1cc(OC)ccc1-c1ccc(OC)cc1`: the inhibition is 21.1%. As to `Cc1cccc(-n2c(C)cc(/C=N/NC(N)=S)c2C)c1`, the inhibition was -13.2%. The figure for `Cc1cc(C)c2c(-c3ccc(F)cc3)c(C#N)c(=O)n(C)c2n1` is 51.8% (active); for `Cc1cc(C)c(C#N)c(SCC(=O)N(CC(C)C)C2CCS(=O)(=O)C2)n1` (stereo not given) it is 18%; for `N/C(=N\OC(=O)Cc1ccccc1[N+](=O)[O-])c1ccc(Br)cc1` it is -0.461%. As for `COc1ccc(-c2nn(-c3ccccc3)cc2/C=N/Nc2ccccn2)cc1OC`, the figure is 34.3%. `CCCCCCc1cc2cc(-c3nnc(-c4ccccc4)o3)c(=O)oc2cc1O`: the inhibition is 84.7% (active).

For the molecule `Cc1c(C=O)c2ccccn2c1C(=O)c1ccncc1`, the inhibition is 22.9%.

With `COc1ccc(NC(=O)CSCc2ccc([N+](=O)[O-])cc2)cc1OC`, the inhibition was 22.2%.

As for `Cc1nnc(SC(C(=O)Nc2cc(Cl)cc(Cl)c2)c2ccccc2)[nH]c1=O` (stereo not given), the inhibition was -11%. For the molecule `O=[N+]([O-])c1ccc(Oc2ccc(F)cc2Br)c2ccncc12`, the inhibition was 78% (active). As for `COC(=O)CSc1nc2ccccc2c(=O)n1Cc1ccccc1`, the figure is 1.48%; as for `COc1ccc(C2CC(=O)Oc3ccc(C(C)(C)C)cc32)cc1` (stereo not given), 21.6%; as for `CC(C)(C)c1ccc(/C=C/C(=O)Nc2ncccn2)cc1`, -199%. As for `COc1cccc2cc(C(=O)N3CCN(C(=O)c4ccccc4)CC3)c(=O)oc12`, the figure is 13.1%.

For the molecule `Clc1cccc(Cl)c1OCCOCCNCc1ccccc1`, the inhibition is 89.2% (active).

As for `CCS(=O)(=O)c1ccc2c(c1)N(S(=O)(=O)c1ccccc1)CC(C(=O)O)O2` (stereo not given), the inhibition was -32%. Consider `Cc1ccnc(SCC(=O)Nc2cccc(S(=O)(=O)N3CCOCC3)c2)n1`, for which the inhibition was 15.8%. As for `Cc1nc(N=C(N)N)nc2c(C)cccc12`, the figure is 75.4% (active).

For the molecule `CCc1ccc(NC(=O)N2CCc3ccccc3C2)cc1`, the inhibition is -51.8%. For the molecule `Cc1cccn2c(=O)c3cc(C#N)c(=O)n(CCCN4CCOCC4)c3nc12`, the inhibition is 16%.
